16 compounds from PubChem BioAssay (NCI) can be followed below.

Some test systems named below: HCT-15 colon; SNB-75 CNS; SNB-19 CNS; U251 CNS; PC-3 prostate; SK-MEL-5 melanoma; UACC-62 melanoma; LOX IMVI melanoma; SK-MEL-28 melanoma; HT29 colon.
What all share (test): NCI-60 one-dose screen, 48 h (100 = growth as untreated, 0 = no growth, -100 = all killed)
What all share (conditions): 10 µM

This is part of a sample that, as a whole, favours compounds with a hit. Of some 83,000 tested, about 20% had one in any assay.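 Testing used 96-well plates and a 48-hour single-concentration exposure. Example: -40 means 40% of the starting cells died.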 Values without a mark were called inactive. The source made the active and inactive calls. Rule for the calls: active = growth percent below 10; inactive = the rest.

With `Clc1ccc(Cc2ccncc2)cc1`, the growth with HCT-15 colon is 104%; with SNB-75 CNS, 89.8%; with SNB-19 CNS, 98.9%; in the assay with U251 CNS, 113%; in the assay with PC-3 prostate it was 103%; in the assay on SK-MEL-5 melanoma, 104%. In addition, the figures for the growth in the assay with UACC-62 melanoma, in the assay on LOX IMVI melanoma and with SK-MEL-28 melanoma were 95.3%, 97.9% and 112%, respectively.

For `O=C(O)c1ccc(-n2cc(CNc3ccc(Cl)cc3)c(-c3ccccc3)n2)cc1`, the growth is 70.5% in the assay with HCT-15 colon; 102% in the assay on HT29 colon; 94.8% in the assay on SNB-19 CNS; 93.5% in the assay on U251 CNS; 97.2% with PC-3 prostate; 87.6% with SK-MEL-5 melanoma. For the same compound, the growth in the assay with UACC-62 melanoma was 67.6%; in the assay with SK-MEL-28 melanoma it was 92.8%.

In the case of `Cc1ccc(-n2nnnc2N)c(C)c1`, the growth is 106% with HCT-15 colon; 123% in the assay with HT29 colon; 99.5% with U251 CNS; 105% in the assay on PC-3 prostate; 115% in the assay on SK-MEL-5 melanoma; 96.4% in the assay with UACC-62 melanoma. Moreover, the growth with LOX IMVI melanoma is 93.8%; in the assay on SK-MEL-28 melanoma it was 112%.

`COc1cc(CNC(=O)C2CSC3(C)c4ccccc4C(=O)N23)cc(OC)c1OC` (stereo not given): the growth in the assay on HCT-15 colon was 106%; in the assay on HT29 colon, 82.6%; with SNB-19 CNS, 93%; in the assay with U251 CNS it was 82.7%; in the assay on SK-MEL-5 melanoma, 102%; in the assay on UACC-62 melanoma it was 92.5%. Moreover, the growth in the assay on SK-MEL-28 melanoma was 103%.

Consider `Cc1ccc(NC(=O)N2CCCCC2)cc1[N+](=O)[O-]`, for which the growth was 96% in the assay with HCT-15 colon; 103% with HT29 colon; 98.4% in the assay on SNB-19 CNS; 101% with U251 CNS; 76.6% with PC-3 prostate; 103% with SK-MEL-5 melanoma. The growth is 86.7% in the assay on UACC-62 melanoma and 105% in the assay on SK-MEL-28 melanoma.

For `COc1ccc(-c2cc(-c3cc(OC)ccc3OC)nc(N)c2C#N)cc1`, the growth in the assay on HCT-15 colon is 51.2%; with HT29 colon, 60.7%; in the assay on SNB-19 CNS it was 48.8%; in the assay on U251 CNS it was 61.2%; in the assay on SK-MEL-5 melanoma it was 63%; in the assay on UACC-62 melanoma it was 42.3%. Besides, the growth in the assay on SK-MEL-28 melanoma is 88.5%.

On to `COc1cc(C2CC(c3ccc4c(c3)OCO4)=NN2c2ccccc2)cc(OC)c1OC` (stereo not given), for which the growth was 81% in the assay on HCT-15 colon; 58.8% with SNB-75 CNS; 84.8% in the assay with SNB-19 CNS; 38.9% in the assay on U251 CNS; 92.6% in the assay with PC-3 prostate; 86% with SK-MEL-5 melanoma. The growth is 76.7% in the assay on UACC-62 melanoma, 89.4% with LOX IMVI melanoma and 99.7% in the assay with SK-MEL-28 melanoma.

Take `COc1cc(-c2nn(-c3ccc(NC(=O)NCCCNC(=O)c4ccccc4)cc3)cc2-c2ccncc2)ccc1Cl`: the growth was 3.51% (active) in the assay on HT29 colon; 25% in the assay with SNB-75 CNS; 55.8% with SNB-19 CNS; 14.9% in the assay with U251 CNS; 19.4% in the assay on PC-3 prostate; -43.5% (active) in the assay on SK-MEL-5 melanoma. In addition, the growth with UACC-62 melanoma is 51.7%; in the assay with LOX IMVI melanoma it was 15.1%; in the assay with SK-MEL-28 melanoma, 52.1%.

`C[C@]12CC[C@@H]3c4ccc(O)cc4CC[C@H]3[C@@H]1CC[C@@H]2NS(=O)(=O)c1ccc(C(F)(F)F)cc1`: the growth in the assay with HCT-15 colon was 32.7%; in the assay with SNB-75 CNS, 62.1%; in the assay with SNB-19 CNS, 97.5%; in the assay on PC-3 prostate, 24.2%; in the assay with SK-MEL-5 melanoma it was 41.2%; with UACC-62 melanoma, 73.5%. In the assay on SK-MEL-28 melanoma, the growth was 73.1%.

Consider `COc1ccc(-c2nn(-c3cccc(Cl)c3)cc2-c2nc(N)[nH]c(=O)c2C#N)cc1`, for which the growth in the assay on HT29 colon is 86.5%; in the assay with SNB-75 CNS it was 68.9%; in the assay with SNB-19 CNS, 60.3%; in the assay with PC-3 prostate, 75.5%; in the assay with SK-MEL-5 melanoma, 67.6%; in the assay on UACC-62 melanoma, 58.8%. In addition, the growth with LOX IMVI melanoma was 63%; with SK-MEL-28 melanoma it was 90.4%.

As for `OCC1OC2C(NC(=S)N2c2ccccc2)C(O)C1O` (stereo not given), the growth was 101% in the assay on HT29 colon; 99.6% with SNB-75 CNS; 91.9% in the assay on SNB-19 CNS; 97.5% with U251 CNS; 96% in the assay with PC-3 prostate; 98.5% in the assay with SK-MEL-5 melanoma. For the same compound, the growth in the assay with UACC-62 melanoma is 98.7%; with LOX IMVI melanoma, 100%; in the assay on SK-MEL-28 melanoma, 105%.

For `CN(C)CCOc1ccc(-c2nc3sccn3c2-c2ccnc(S(C)(=O)=O)n2)cc1`, the growth with HT29 colon is 103%; with SNB-75 CNS it was 88.5%; in the assay with U251 CNS it was 95.1%; with PC-3 prostate, 87.2%; in the assay with SK-MEL-5 melanoma, 101%; in the assay with UACC-62 melanoma it was 105%. For the same compound, the figures for the growth in the assay on LOX IMVI melanoma and in the assay with SK-MEL-28 melanoma were 97.5% and 110%, respectively.

As to `COc1ccc(/C(C#N)=C/c2cccc(OC)c2OC)cc1`, the growth in the assay on HT29 colon was 59.8%; in the assay on SNB-75 CNS it was 91.3%; in the assay on SNB-19 CNS, 84.3%; with PC-3 prostate it was 82%; in the assay with SK-MEL-5 melanoma, 73.1%; in the assay with UACC-62 melanoma, 70.5%. The figures for the growth with LOX IMVI melanoma and with SK-MEL-28 melanoma were 84.1% and 84.5%, respectively.

As for `CCN(CC)CCOc1cccc2c1C(=O)c1cccc(OCCN(CC)CC)c1C2=O`, the growth in the assay with HT29 colon is 13.8%; in the assay on SNB-75 CNS it was 53.3%; with SNB-19 CNS, 31.8%; in the assay on U251 CNS it was 24.8%; in the assay with PC-3 prostate, 32.2%; in the assay with SK-MEL-5 melanoma, 72%. Also, the growth in the assay on UACC-62 melanoma was 56.9%; with LOX IMVI melanoma, 18.2%; in the assay with SK-MEL-28 melanoma, 82.5%.

Consider `Cc1cn(-c2cccc(NC(=O)c3ccc(C)c(Nc4nccc(-c5cccnc5)n4)c3)c2)cn1`, for which the growth with HT29 colon was -43.4% (active); with SNB-75 CNS it was -45% (active); with SNB-19 CNS, 51.2%; in the assay with PC-3 prostate it was 34.4%; in the assay on SK-MEL-5 melanoma it was 40.2%; with UACC-62 melanoma, 3.99% (active). The growth in the assay with LOX IMVI melanoma is -65.5% (active); in the assay on SK-MEL-28 melanoma it was -37.6% (active).

`CCOC(=O)c1sc2ncnc(Nc3ccc(NC(=O)Nc4ccc(Cl)cc4)cc3)c2c1C`: the growth with HT29 colon was 43%; with SNB-75 CNS, 17.6%; with SNB-19 CNS, 73.7%; in the assay with U251 CNS, 26.3%; in the assay on SK-MEL-5 melanoma, 32.2%; in the assay on UACC-62 melanoma it was 78.8%. For the same compound, the growth is 44.4% in the assay with LOX IMVI melanoma and 79.5% in the assay on SK-MEL-28 melanoma.
